Our source for the inhibition values is ChEMBL document CHEMBL1961873, “Compounds: GSK PKIS; Assays: Nanosyn kinase panel” (2012).
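Also: each value is a mean percent inhibition.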

In this experiment the target is T1, Ephrin type-B receptor 4 (Homo sapiens) (UniProt P54760).
T1 sequence (whole entry): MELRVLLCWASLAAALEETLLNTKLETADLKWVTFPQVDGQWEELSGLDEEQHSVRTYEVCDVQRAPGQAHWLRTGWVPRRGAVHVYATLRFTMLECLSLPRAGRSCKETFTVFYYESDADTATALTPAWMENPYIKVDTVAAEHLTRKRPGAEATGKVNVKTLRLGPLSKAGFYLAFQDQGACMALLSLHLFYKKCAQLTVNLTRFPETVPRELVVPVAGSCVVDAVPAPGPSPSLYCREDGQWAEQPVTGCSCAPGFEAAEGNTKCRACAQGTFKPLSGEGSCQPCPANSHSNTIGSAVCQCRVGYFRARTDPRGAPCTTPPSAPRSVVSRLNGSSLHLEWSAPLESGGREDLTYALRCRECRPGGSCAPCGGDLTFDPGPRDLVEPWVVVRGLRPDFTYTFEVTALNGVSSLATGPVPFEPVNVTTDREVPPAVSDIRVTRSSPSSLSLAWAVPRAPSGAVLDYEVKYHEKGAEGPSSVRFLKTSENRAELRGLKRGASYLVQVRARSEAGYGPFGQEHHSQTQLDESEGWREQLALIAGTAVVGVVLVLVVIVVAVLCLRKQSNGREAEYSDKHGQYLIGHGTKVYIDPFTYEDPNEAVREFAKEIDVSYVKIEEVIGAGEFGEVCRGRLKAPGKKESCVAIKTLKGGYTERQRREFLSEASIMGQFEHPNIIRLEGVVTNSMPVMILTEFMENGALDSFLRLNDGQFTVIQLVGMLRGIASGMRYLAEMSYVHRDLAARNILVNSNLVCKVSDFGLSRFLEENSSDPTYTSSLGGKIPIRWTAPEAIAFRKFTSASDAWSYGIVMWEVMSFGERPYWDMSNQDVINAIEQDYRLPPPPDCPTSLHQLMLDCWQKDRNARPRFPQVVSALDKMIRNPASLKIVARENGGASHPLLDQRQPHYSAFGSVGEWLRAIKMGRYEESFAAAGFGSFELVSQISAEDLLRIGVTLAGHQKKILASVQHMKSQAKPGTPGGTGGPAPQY
The following applies: at 0.1 µM.
A word on the inhibition: it is the relative decrease from the control value, in per cent. On to `CN(C)C(=O)O[C@H]1CN[C@H](C#Cc2cc3ncnc(Nc4ccc(OCc5cccc(F)c5)c(Cl)c4)c3s2)C1`, for which the inhibition is 2.43%.
The figure for `CCS(=O)(=O)c1ccc(OC)c(Nc2ncc(-c3cccc(OC)c3)o2)c1` is 3.32%.
The result for `COc1cc2ncn(-c3cc(OCc4ccccc4S(C)(=O)=O)c(C#N)s3)c2cc1OC` reads 4.74%.
In the case of `[O-][S+]1CCN(Cc2ccc(-c3ccc4ncnc(Nc5ccc(OCc6ccccc6)c(Cl)c5)c4c3)o2)CC1`, the inhibition is -0.7%.
The result for `OCc1ccc(-c2nc(-c3ccccn3)c(-c3ccc4c(c3)OCO4)[nH]2)cc1` reads 4.58%; that for `COc1cc(/C=N/Nc2ncnc3c2cnn3C(C)C)ccc1O`, 3.42%.
On to `Nc1nccc(-c2c(-c3ccc(F)cc3)nn3cc(C(F)(F)F)ccc23)n1`, for which the inhibition stood at 0.18%.
The result for `CN(C)CCCn1c(-c2nonc2N)nc2cnccc21` reads 3.38%; that for `COc1cc(Nc2nccc(-c3cnn4ncccc34)n2)cc(OC)c1`, 2.69%; that for `NS(=O)(=O)c1cccc(-c2cc3ccncc3cc2OCc2ccccc2)c1`, 2.45%.
The result for `CN1CCN(C(=O)c2ccc(NC(=O)Nc3ccc(N(C)c4ccnc(Nc5ccc(CS(C)(=O)=O)cc5)n4)cc3)cc2)CC1` reads 2.21%; that for `Cc1ccc2c(c1)/C(=N/Nc1ccc(S(N)(=O)=O)cc1)C(=O)N2`, 0.65%; that for `Cc1ccc(NC(=O)CC2CC2)cc1-c1ccc(C(=O)NCC2CC2)cc1`, 0.66%.
As for `CN(c1ccc(NC(=O)Nc2ccc(OC(F)(F)F)cc2)cc1)c1ccnc(Nc2cccc(S(N)(=O)=O)c2)n1`, the inhibition amounted to 1.79%.
The figure for `C[C@@H](Oc1cc(-n2cnc3ccc(OC[C@@H](O)CO)cc32)sc1C(N)=O)c1ccccc1Cl` is -3.41%.
